The results in this text go back to PubChem BioAssay (NCI).

Test systems include EKVX NSCLC; SN12C renal; UO-31 renal; TK-10 renal; ACHN renal; CAKI-1 renal; A498 renal; CCRF-CEM leukemia; MOLT-4 leukemia.
Assay in all cases: NCI-60 one-dose screen, 48 h (100 = growth as untreated, 0 = no growth, -100 = all killed)
What all share (details): 10 µM unless noted

Compounds without any hit were thinned out: in the full panel of roughly 83,000, 20% have a hit.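 Single-dose data. Exposure time 48 hours. Values below 10 considered active.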 Unmarked numbers belong to inactive results. Calls of active or inactive are those of the source.

Turning to `O=C(/C=C/C12c3ccccc3C(c3ccccc31)C1C(=O)NC(=O)C12)c1ccc(I)cc1` (stereo unspecified), the growth was 66.1% with EKVX NSCLC; 50.9% with SN12C renal; 46.2% in the test with UO-31 renal; 66.7% with TK-10 renal; 67.6% in the test with ACHN renal; 60.4% in the test with CAKI-1 renal. In addition, the growth in the test with A498 renal was 56.1%; in the test with CCRF-CEM leukemia it was 1.53% (active); in the test on MOLT-4 leukemia, 6.91% (active).

On to `COC(=O)c1c2c(c[n+]([O-])c1C)C(=O)C=C(NCc1ccccc1)C2=O`, for which the growth with EKVX NSCLC is -98.8% (active); with SN12C renal, -91.5% (active); with UO-31 renal it was -100% (active); in the test on TK-10 renal, -82.4% (active); with ACHN renal it was -89.7% (active); with CAKI-1 renal it was -98.2% (active). Besides, the growth in the test with A498 renal is -99.3% (active); with CCRF-CEM leukemia, 0.673% (active); in the test with MOLT-4 leukemia it was -44.3% (active).

Consider `CS(=O)(=O)Nc1cc(-c2ccc3ncnc(Nc4ccc(F)c(Cl)c4)c3c2)ccc1Cl`, for which the growth is 20.9% with EKVX NSCLC; 52.7% with SN12C renal; 36.5% with UO-31 renal; 17.3% in the test with TK-10 renal; 27.2% in the test with ACHN renal; 18.1% with CAKI-1 renal. For the same compound, the results for the growth in the test on A498 renal, in the test on CCRF-CEM leukemia and with MOLT-4 leukemia were 6.7% (active), 30.2% and 40.2%, respectively.

For the compound `COc1ccc(C2CC(n3ccnc3)c3cc(OC)c(OC)c(OC)c32)cc1O` (stereo unspecified), the growth with EKVX NSCLC was 101%; in the test on SN12C renal, 104%; in the test with UO-31 renal it was 79.9%; with TK-10 renal, 101%; in the test on ACHN renal, 86.4%; in the test with CAKI-1 renal, 74.5%. Besides, the values for the growth with A498 renal, in the test on CCRF-CEM leukemia and in the test on MOLT-4 leukemia were 88.3%, 90.9% and 90%, respectively.

For the compound `CCOC(=O)c1cn2ncnc(Oc3ccc(NC(=O)NC4CC4)c(Cl)c3)c2c1C`, the growth is 89.8% with EKVX NSCLC; 79.9% in the test with SN12C renal; 65.3% with UO-31 renal; 113% in the test with TK-10 renal; 96.4% in the test on ACHN renal; 101% in the test on CAKI-1 renal. The growth in the test with A498 renal was -0.592% (active); with CCRF-CEM leukemia, 89.2%; with MOLT-4 leukemia, 88.8%.

On to `CNC(=O)c1cc(Oc2ccc3c(c2)sc2nc(-c4ccc(Cl)c(C(F)(F)F)c4)cn23)ccn1`, for which the growth was 46.7% in the test with EKVX NSCLC; 58.8% in the test on UO-31 renal; 48.3% in the test on TK-10 renal; 62.9% in the test on ACHN renal; 74.1% in the test with CAKI-1 renal; 50.6% in the test on A498 renal. Besides, the growth with CCRF-CEM leukemia is 47.4%; in the test on MOLT-4 leukemia, 41.6%.

Regarding `O=C(/C=C/c1cn(-c2ccccc2)nc1-c1ccccc1)CCC(=O)NO`, the growth with EKVX NSCLC was 111%; in the test with SN12C renal, 102%; in the test on UO-31 renal it was 87.7%; in the test with TK-10 renal, 104%; in the test with ACHN renal, 106%; in the test on CAKI-1 renal, 94.5%. The growth in the test with A498 renal was 105%; in the test on CCRF-CEM leukemia, 93.2%; with MOLT-4 leukemia, 79.9%.

Consider `CC(C)C1C2=C(NCCN1C(=O)c1ccncc1)C(C)(C)N(Cc1ccccc1)C2=O` (stereo unspecified), for which the growth in the test with EKVX NSCLC was 99.1%; in the test with SN12C renal, 93.3%; with UO-31 renal, 83.2%; with TK-10 renal, 89.9%; with ACHN renal, 105%; in the test with CAKI-1 renal, 94.4%. Besides, the growth is 108% with CCRF-CEM leukemia and 84% in the test on MOLT-4 leukemia.

On to `COc1ccc(OC)c(Nc2nnc(-c3cc(OC)c(OC)c(OC)c3)o2)c1`, for which the growth in the test with EKVX NSCLC was 99.8%; in the test with SN12C renal it was 89.5%; in the test with UO-31 renal, 89.6%; in the test on CAKI-1 renal, 100%; with A498 renal it was 89.9%; in the test on CCRF-CEM leukemia, 121%. Moreover, the growth in the test with MOLT-4 leukemia was 84.1%.

On to `O=S(O)c1cc(Cl)cc(Cl)c1OCc1ccccc1`, for which the growth is 99.1% in the test with EKVX NSCLC; 98.4% in the test on SN12C renal; 90.3% with UO-31 renal; 110% in the test on ACHN renal; 99% in the test on CAKI-1 renal; 80% with A498 renal. The growth in the test with CCRF-CEM leukemia was 102%; in the test on MOLT-4 leukemia it was 101%.

Regarding `O=c1cc(C(F)(F)F)c2cc(-c3cc4ccccc4c(=O)o3)c(O)cc2o1`, the growth was 89.5% in the test on EKVX NSCLC; 58.5% in the test on UO-31 renal; 74.1% with ACHN renal; 76.5% in the test with CAKI-1 renal; 72% with A498 renal; 53.9% in the test with CCRF-CEM leukemia. Further, the growth in the test on MOLT-4 leukemia is 58.5%.

With `Cc1nc([P+](c2ccccc2)(c2ccccc2)c2ccccc2)c(N2CCCCC2)o1`, the growth with EKVX NSCLC was 63.4%; with UO-31 renal, 97%; with ACHN renal it was 87.6%; in the test on CAKI-1 renal it was 78%; in the test with A498 renal, 34.6%; in the test with CCRF-CEM leukemia, 21.2%. In addition, in the test with MOLT-4 leukemia, the growth is 28.8%.

`O=CCCCOCc1ccccc1`: the growth was 95.6% in the test with EKVX NSCLC; 98.8% in the test with SN12C renal; 95% in the test on UO-31 renal; 97.7% in the test on TK-10 renal; 98.1% in the test with CAKI-1 renal; 85.8% with A498 renal. In addition, the growth in the test with CCRF-CEM leukemia is 104%; with MOLT-4 leukemia it was 103%.

In the case of `Cc1cc(C)c2c(c1)N(C)c1ncnc(-n3c(C)nc4cc(C)ccc43)c1CC2C` (stereo unspecified), the growth in the test on EKVX NSCLC is 45.2%; in the test with SN12C renal, 62.3%; in the test with UO-31 renal, 39%; with TK-10 renal it was 53.3%; in the test with ACHN renal it was 39.4%; in the test on CAKI-1 renal, 37.3%. Further, the growth with A498 renal was 0.985% (active); with CCRF-CEM leukemia, 21.6%; in the test with MOLT-4 leukemia, 27.8%.

For `Fc1cc2[nH]ncc2c2c3c(c(-c4cn[nH]c4C(F)(F)F)nc12)CCCC3`, the growth with EKVX NSCLC is 8.29% (active); with SN12C renal, 4.98% (active); in the test with UO-31 renal, -7.31% (active); with TK-10 renal, -8.31% (active); in the test with ACHN renal, 0.165% (active); in the test on CAKI-1 renal it was -7.15% (active). Moreover, the growth in the test on A498 renal is -63.9% (active); in the test with CCRF-CEM leukemia, 1.34% (active); in the test with MOLT-4 leukemia, 10.9%.

Consider `CCOC(=O)/C(=C(/C)NCC(C)C)c1cc(O)c(O)c2c(C)cc(=O)[nH]c12`, for which the growth in the test with EKVX NSCLC is 89.3%; in the test with SN12C renal, 42.9%; in the test with UO-31 renal it was 59.3%; in the test on TK-10 renal it was 77.7%; in the test on ACHN renal, 47.8%; in the test with CAKI-1 renal it was 51.4%. For the same compound, the growth is 79.2% in the test with A498 renal, 11.2% with CCRF-CEM leukemia and 10.5% in the test on MOLT-4 leukemia.

`Nc1nc(N(Cc2ccccc2)c2ccccc2)c2cn[nH]c2n1`: the growth with EKVX NSCLC is 75.3%; in the test on SN12C renal, 85.8%; with UO-31 renal, 75%; in the test with TK-10 renal, 92.2%; with ACHN renal, 71.2%; in the test on CAKI-1 renal, 31.9%. Moreover, the growth in the test with A498 renal was 69.9%; in the test with CCRF-CEM leukemia, 92.6%; in the test on MOLT-4 leukemia, 62.2%.

For the compound `O=S(Nc1ccccc1)c1ccc(Cl)cc1` (stereo unspecified), the growth in the test on EKVX NSCLC was 102%; in the test on SN12C renal, 102%; in the test on UO-31 renal it was 85.7%; with TK-10 renal, 103%; in the test on ACHN renal, 94.5%; with CAKI-1 renal it was 95.5%. In addition, the growth in the test with A498 renal is 95.8%; in the test with CCRF-CEM leukemia, 95.7%; in the test with MOLT-4 leukemia, 85.7%.

On to `O=C1/C(=C/c2cccc(Br)c2)COc2ccc(O)cc21`, for which the growth in the test on EKVX NSCLC is 78.4%; with SN12C renal it was 4.81% (active); in the test with UO-31 renal, 54.1%; with TK-10 renal, 93.1%; in the test on ACHN renal it was 54.6%; in the test on CAKI-1 renal it was 63.5%. Moreover, the results for the growth with A498 renal, with CCRF-CEM leukemia and with MOLT-4 leukemia were 99.5%, 0.865% (active) and 6.15% (active), respectively.
